# For part of these data: Measured potencies and affinities stand elsewhere. Calls of active or inactive are those of the source.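 The calls were made as follows, unless noted: active = hit in primary screen, with calcium signal over 5 SD above buffer well mean in both duplicates; inactive = the rest.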
# Tests used:
# [1] = system: TRPC4 beta (transient receptor potential cation channel C4), mouse; assay: activators of mouse TRPC4 channel, confirmation, cell-based, Fluo4 calcium, HEK293 TRPC4beta/mu-opioid, duplicates, 10 µM (AID 2426;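 active = fluorescence ratio normalized to control raised more than 50% in primary screen plus both repeat runs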;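 as to activation: percent rise of integrated ratio over buffer wells lacking compound which define 0%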); conditions: Fluo4 calcium fluorescence, at 10 µM; hits give high values
# [2] = system: transient receptor potential cation channel C4 beta (TRPC4), mouse; assay: activators of mouse TRPC4 channel, confirmation, cell-based, second round, Fluo4, HEK293 TRPC4beta/mu-opioid, 1 µM (AID 2461;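 active = primary screen active and over 50% activation in each of two duplicate runs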;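 as to activation: 0% = wells without test compound as baseline of integrated fluorescence ratio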); conditions: Fluo4 calcium fluorescence, at 1 µM; hits give high values
# [3] = system: TRPC4 (transient receptor potential cation channel C4 beta), mouse; assay: positive allosteric modulators of mouse TRPC4, confirmation, cell-based, second round, Fluo-4, HEK293 TRPC4beta/mu-opioid, 1 µM (AID 2554;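 active = primary screen hit whose fluorescence ratio, in both repeats, exceeds the weak agonist control mean by 3 SD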); conditions: DAMGO EC20, Fluo-4 calcium flux, at 1 µM; hits give high values
# [4] = system: TRPC4 beta (transient receptor potential cation channel C4), mouse; assay: positive allosteric modulators of mouse TRPC4, confirmation, cell-based, Fluo-4, HEK293 TRPC4beta/mu-opioid (AID 2555;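 active = primary screen hit whose calcium fluorescence ratio, in both repeats, exceeds the weak agonist control mean by 3 SD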); conditions: DAMGO EC20, Fluo-4 calcium flux, at 10 µM; hits give high values
# [5] = biological target: Short transient receptor potential channel 4 (Mus musculus) (UniProt Q9QUQ5); assay: inhibitors of mouse TRPC4 channel, confirmation, cell-based, Fluo4, HEK293 TRPC4beta/mu-opioid (AID 2636;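 active = calcium signal cut by more than 3 SD below the full-agonist control yet still positive, in both repeats and the earlier primary screen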); conditions: DAMGO, Fluo4 calcium flux, at 10 µM; hits give high values
# Chain of Short transient receptor potential channel 4 (Mus musculus) (Q9QUQ5 whole entry, looked up): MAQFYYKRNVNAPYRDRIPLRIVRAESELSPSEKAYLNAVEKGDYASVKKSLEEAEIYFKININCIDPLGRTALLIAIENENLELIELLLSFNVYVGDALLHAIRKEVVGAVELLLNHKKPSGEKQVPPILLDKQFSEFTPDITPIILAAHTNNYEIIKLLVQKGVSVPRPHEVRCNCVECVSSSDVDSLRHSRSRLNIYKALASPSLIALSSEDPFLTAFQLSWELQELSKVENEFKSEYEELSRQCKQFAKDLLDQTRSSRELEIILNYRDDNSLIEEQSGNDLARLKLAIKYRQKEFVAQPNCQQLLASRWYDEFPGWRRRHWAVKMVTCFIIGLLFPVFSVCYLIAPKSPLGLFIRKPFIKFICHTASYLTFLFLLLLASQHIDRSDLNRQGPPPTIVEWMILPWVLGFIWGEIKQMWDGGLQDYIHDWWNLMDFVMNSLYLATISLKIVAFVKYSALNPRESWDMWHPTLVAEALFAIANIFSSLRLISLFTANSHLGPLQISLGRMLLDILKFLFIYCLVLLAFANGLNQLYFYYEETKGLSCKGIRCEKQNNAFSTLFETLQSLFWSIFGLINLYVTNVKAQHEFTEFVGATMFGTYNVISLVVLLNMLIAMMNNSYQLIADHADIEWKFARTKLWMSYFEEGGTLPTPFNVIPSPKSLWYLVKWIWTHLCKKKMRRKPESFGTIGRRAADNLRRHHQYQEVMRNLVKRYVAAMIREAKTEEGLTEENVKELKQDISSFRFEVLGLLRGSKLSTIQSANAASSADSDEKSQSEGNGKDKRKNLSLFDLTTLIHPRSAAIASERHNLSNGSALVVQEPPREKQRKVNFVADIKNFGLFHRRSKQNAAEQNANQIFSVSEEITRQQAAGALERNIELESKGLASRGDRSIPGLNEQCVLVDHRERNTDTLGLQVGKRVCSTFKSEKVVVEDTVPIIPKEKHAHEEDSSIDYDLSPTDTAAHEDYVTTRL
# [6] = biological target: Short transient receptor potential channel 4 (Mus musculus) (UniProt Q9QUQ5); assay: inhibitors of mouse TRPC4 channel, confirmation, cell-based, second round, Fluo4, HEK293 TRPC4beta/mu-opioid, 1 µM (AID 2637;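 active = calcium signal ratio cut to more than 3 SD under the fully stimulated control mean yet still positive, in both repeats and the primary screen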); conditions: Fluo4 calcium flux, DAMGO, at 1 µM; hits give high values
# [7] = biological target: Short transient receptor potential channel 4 (Mus musculus) (UniProt Q9QUQ5); assay: TRPC4 positive allosteric modulators, dose response, cell-based, HEK293 TRPC4/mu-opioid, Fluo-4 calcium, EC20 DAMGO (AID 434941;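 active = earlier screen potentiator hit that boosts the TRPC4 ion channel at some dose, with a dose response; inactive = no potentiation, no dose response, or not a prior hit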;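 also: calcium entry triggered by an EC20 dose of DAMGO at the co-expressed mu-opioid receptor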)
# [8] = biological target: Short transient receptor potential channel 4 (Mus musculus) (UniProt Q9QUQ5); assay: mouse TRPC4 channel inhibitors, dose response, cell-based, HEK293 TRPC4/mu-opioid, Fluo-4 calcium (AID 434942;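 active = primary screen inhibitor hit that blocks the TRPC4 channel at some tested dose, yielding a dose curve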)
# [9] = biological target: Short transient receptor potential channel 6 (Mus musculus) (UniProt Q61143); assay: inhibition of mouse TRPC6 channel, confirmation, selectivity assay for TRPC4 inhibitor project, cell-based, HEK293, membrane potential dye, duplicate (AID 434948;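 active = active in primary screen and both duplicates, each dropping signal beyond three positive-control SD with fluorescence still positive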); conditions: HEK293 TRPC6, membrane potential dye fluorescence, at 10 µM, stimulated with maximal-effect acetylcholine; hits give high values
# Chain of Short transient receptor potential channel 6 (Mus musculus) (Q61143 whole entry, looked up): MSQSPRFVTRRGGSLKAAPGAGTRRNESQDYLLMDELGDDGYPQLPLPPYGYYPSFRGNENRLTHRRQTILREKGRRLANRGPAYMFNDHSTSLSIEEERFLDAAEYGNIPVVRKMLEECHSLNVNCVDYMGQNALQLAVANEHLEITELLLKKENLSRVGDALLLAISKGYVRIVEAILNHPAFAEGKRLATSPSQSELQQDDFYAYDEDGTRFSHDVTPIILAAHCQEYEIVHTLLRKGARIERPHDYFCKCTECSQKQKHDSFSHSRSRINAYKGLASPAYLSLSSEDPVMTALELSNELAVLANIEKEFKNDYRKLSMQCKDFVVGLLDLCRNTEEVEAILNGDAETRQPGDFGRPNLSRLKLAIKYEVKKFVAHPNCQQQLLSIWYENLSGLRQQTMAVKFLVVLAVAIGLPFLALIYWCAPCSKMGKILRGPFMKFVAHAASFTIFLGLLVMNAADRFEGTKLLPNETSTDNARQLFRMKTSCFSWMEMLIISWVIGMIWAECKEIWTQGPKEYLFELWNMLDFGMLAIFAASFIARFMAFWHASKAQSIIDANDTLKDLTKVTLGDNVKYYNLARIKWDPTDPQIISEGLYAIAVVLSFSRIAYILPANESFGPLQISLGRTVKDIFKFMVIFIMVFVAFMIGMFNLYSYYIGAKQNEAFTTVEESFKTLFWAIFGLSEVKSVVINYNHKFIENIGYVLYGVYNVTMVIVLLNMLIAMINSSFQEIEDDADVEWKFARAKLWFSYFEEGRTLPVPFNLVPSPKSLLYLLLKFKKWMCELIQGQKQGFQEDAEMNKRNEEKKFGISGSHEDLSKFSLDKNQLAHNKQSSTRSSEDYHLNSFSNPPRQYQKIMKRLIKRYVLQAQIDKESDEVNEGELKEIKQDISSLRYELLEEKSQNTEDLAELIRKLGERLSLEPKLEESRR
# [10] = biological target: Short transient receptor potential channel 6 (Mus musculus) (UniProt Q61143); assay: activation of mouse TRPC6 channel, confirmation, selectivity assay for TRPC4 activator project, cell-based, HEK293, membrane potential dye, duplicate (AID 434950;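 active = membrane potential signal rise above negative control mean plus 3 SD in both duplicates, also active in the earlier TRPC4 screen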;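 as to activation: 0% = buffer only wells and 100% = acetylcholine maximal-effect wells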); conditions: HEK293 TRPC6, membrane potential fluorescence, at 10 µM; hits give high values
# [11] = biological target: Short transient receptor potential channel 6 (Mus musculus) (UniProt Q61143); assay: TRPC6 potentiation by TRPC4 potentiator hits, confirmation, selectivity assay for TRPC4 potentiator project, HEK293 cells, membrane potential dye, duplicate (AID 434952;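 active = compound raising the membrane signal above positive-control mean plus 3 SD in both repeats, and a primary screen hit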); conditions: HEK293 TRPC6, membrane potential dye fluorescence, at 10 µM, maximal acetylcholine added after compound; hits give high values
# [12] = biological target: Short transient receptor potential channel 4 (Mus musculus) (UniProt Q9QUQ5); assay: calcium flux activators in TRPC4/5HT1a cells, counter-screen for TRPC4 activator project, cell-based, second counter screen, HEK293 TRPC4/5HT1a, Fluo-4 (AID 434977;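 active = calcium signal rise above buffer-control mean plus 5 SD in both duplicates, and also a hit in the primary screen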;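 as to activation: plate controls were assay buffer for no effect and maximal serotonin response for full effect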); conditions: Fluo-4 calcium flux, at 10 µM; hits give high values
# [13] = calcium flux inhibitors in TRPC4/5HT1a cells, confirmation, counter-screen for TRPC4 inhibitor project, cell-based, second counter screen, HEK293 TRPC4/5HT1a, Fluo-4 (AID 434978;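 active = primary screen active whose calcium signal fell more than 3 SD beyond the full-serotonin control mean in both duplicate plates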;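 also: serotonin given first at submaximal then at maximal dose after compound preincubation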); conditions: Fluo-4 calcium flux, at 10 µM, serotonin added to trigger calcium flux; hits give high values
# [14] = system: TRPC4 (mouse), co-expressed with 5HT1a in HEK293; assay: calcium flux potentiators in TRPC4/5HT1a cells, confirmation, counter-screen for TRPC4 potentiator project, cell-based, second counter screen, HEK293 TRPC4/5HT1a, Fluo-4 (AID 434979;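 active = signal rise over 3 SD above mean of control wells given weak agonist, in both repeats and first screen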); conditions: Fluo-4 calcium flux, at 10 µM, serotonin added at its EC20 dose; hits give high values
# [15] = calcium flux activation in mu-opioid HEK293 cells, confirmation, counter-screen for TRPC4 activator project, cell-based, HEK293 mu-opioid receptor line (AID 449723); conditions: Fluo-4 calcium fluorescence, at 10 µM; hits give high values;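 also: counter screen cells carry the mu-opioid receptor alone and lack TRPC4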
# [16] = calcium flux enhancement in mu-opioid HEK293 cells, confirmation, counter-screen for TRPC4 allosteric potentiator project, cell-based, HEK293 mu-opioid receptor line (AID 449724;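 active = calcium signal rise more than 3 SD above the low-dose agonist control mean, in both duplicate plates and the primary screen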); conditions: Fluo-4 calcium flux, at 10 µM, compound added before EC20 DAMGO stimulus; hits give high values
compound,measurement,setting,value
COc1cc(OC)c(CN2CCC(Cc3ccccc3)CC2)cc1Br,activation,[1],121% (active)
same,outcome,[2],inactive
same,outcome,[3],inactive
same,outcome,[4],inactive
same,outcome,[5],inactive
same,outcome,[6],inactive
same,outcome,[7],inactive
same,outcome,[8],inactive
same,outcome,[9],inactive
same,activation,[10],43.5% (active)
same,outcome,[11],inactive
same,activation,[12],44.9% (active)
same,outcome,[13],inactive
same,outcome,[14],inactive
same,outcome,[15],inactive
same,outcome,[16],inactive
CC(NCCC1(Cc2ccccc2Cl)CCOC(C)(C)C1)c1cccs1 (stereo not given),activation,[1],89% (active)
same,outcome,[2],inactive
same,outcome,[3],inactive
same,outcome,[4],inactive
same,outcome,[5],inactive
same,outcome,[6],inactive
same,outcome,[7],inactive
same,outcome,[8],inactive
same,outcome,[9],inactive
same,outcome,[10],inactive
same,outcome,[11],inactive
same,outcome,[12],inactive
same,outcome,[13],inactive
same,outcome,[14],inactive
same,outcome,[15],inactive
same,outcome,[16],inactive
CCC1(c2ccc(F)cc2)NC(=O)N(CC(=O)c2cc(C)n(C3CC3)c2C)C1=O (stereo not given),outcome,[1],inactive
same,outcome,[2],inactive
same,outcome,[3],inactive
same,potentiation,[4],16% (active)
same,outcome,[5],inactive
same,outcome,[6],inactive
same,outcome,[7],inactive
same,outcome,[8],inactive
same,outcome,[9],inactive
same,outcome,[10],inactive
same,outcome,[11],inactive
same,activation,[12],27% (active)
same,outcome,[13],inactive
same,potentiation,[14],24.5% (active)
same,activation,[15],13.8% (active)
same,outcome,[16],inactive
O=C(COc1ccccc1)NNC(=S)NC(=O)c1ccc(Cl)cc1Cl,activation,[1],63% (active)
same,outcome,[2],inactive
same,outcome,[3],inactive
same,outcome,[4],inactive
same,outcome,[5],inactive
same,outcome,[6],inactive
same,outcome,[7],inactive
same,outcome,[8],inactive
same,outcome,[9],inactive
same,outcome,[10],inactive
same,outcome,[11],inactive
same,activation,[12],44.7% (active)
same,outcome,[13],inactive
same,outcome,[14],inactive
same,outcome,[15],inactive
same,outcome,[16],inactive
CCOC(=O)C1(Cc2cccc(F)c2)CCN(Cc2cnc(C)s2)CC1,outcome,[1],inactive
same,outcome,[2],inactive
same,outcome,[3],inactive
same,outcome,[4],inactive
same,outcome,[5],inactive
same,outcome,[6],inactive
same,outcome,[7],inactive
same,outcome,[8],inactive
same,outcome,[9],inactive
same,activation,[10],44% (active)
same,outcome,[11],inactive
same,outcome,[12],inactive
same,outcome,[13],inactive
same,outcome,[14],inactive
same,outcome,[15],inactive
same,outcome,[16],inactive
CCCN(CCC)CCNC(=S)Nc1ccc2nc3n(c(=O)c2c1)CCCCC3,outcome,[1],inactive
same,outcome,[2],inactive
same,outcome,[3],inactive
same,outcome,[4],inactive
same,outcome,[5],inactive
same,outcome,[6],inactive
same,outcome,[7],inactive
same,outcome,[8],inactive
same,outcome,[9],inactive
same,activation,[10],47% (active)
same,outcome,[11],inactive
same,activation,[12],7.78% (active)
same,outcome,[13],inactive
same,outcome,[14],inactive
same,outcome,[15],inactive
same,outcome,[16],inactive
CCN1CCN(c2c(Cl)cccc2NC(=O)c2ccc3nsnc3c2)CC1,activation,[1],57% (active)
same,outcome,[2],inactive
same,potentiation,[3],22% (active)
same,potentiation,[4],14% (active)
same,outcome,[5],inactive
same,outcome,[6],inactive
same,outcome,[7],inactive
same,outcome,[8],inactive
same,outcome,[9],inactive
same,outcome,[10],inactive
same,outcome,[11],inactive
same,outcome,[12],inactive
same,outcome,[13],inactive
same,outcome,[14],inactive
same,outcome,[15],inactive
same,outcome,[16],inactive
COc1ccc(-c2nc(CN3CCC(C(=O)NC4CCCC4)CC3)c(C)o2)cc1OC,activation,[1],152% (active)
same,activation,[2],70% (active)
same,outcome,[3],inactive
same,outcome,[4],inactive
same,outcome,[5],inactive
same,outcome,[6],inactive
same,outcome,[7],inactive
same,outcome,[8],inactive
same,outcome,[9],inactive
same,activation,[10],57% (active)
same,outcome,[11],inactive
same,outcome,[12],inactive
same,outcome,[13],inactive
same,outcome,[14],inactive
same,outcome,[15],inactive
same,outcome,[16],inactive
CN(C)C(CNC(C(=O)Nc1ccc(F)cc1)c1ccccc1)c1ccccc1 (stereo not given),activation,[1],126% (active)
same,activation,[2],68% (active)
same,outcome,[3],inactive
same,outcome,[4],inactive
same,outcome,[5],inactive
same,outcome,[6],inactive
same,outcome,[7],inactive
same,outcome,[8],inactive
same,outcome,[9],inactive
same,outcome,[10],inactive
same,outcome,[11],inactive
same,outcome,[12],inactive
same,outcome,[13],inactive
same,outcome,[14],inactive
same,outcome,[15],inactive
same,outcome,[16],inactive
Cc1cc(C)c(CN2CCN(Cc3ccc(C)o3)C(CCO)C2)c(-n2cccn2)c1 (stereo not given),activation,[1],75% (active)
same,outcome,[2],inactive
same,outcome,[3],inactive
same,outcome,[4],inactive
same,outcome,[5],inactive
same,outcome,[6],inactive
same,outcome,[7],inactive
same,outcome,[8],inactive
same,outcome,[9],inactive
same,activation,[10],73% (active)
same,outcome,[11],inactive
same,outcome,[12],inactive
same,outcome,[13],inactive
same,outcome,[14],inactive
same,outcome,[15],inactive
same,outcome,[16],inactive
CCOC(=O)C1(CCOc2ccccc2)CCN(Cc2ccc3c(c2)OCCO3)CC1,outcome,[1],inactive
same,outcome,[2],inactive
same,outcome,[3],inactive
same,outcome,[4],inactive
same,outcome,[5],inactive
same,outcome,[6],inactive
same,outcome,[7],inactive
same,outcome,[8],inactive
same,outcome,[9],inactive
same,activation,[10],74.5% (active)
same,outcome,[11],inactive
same,outcome,[12],inactive
same,outcome,[13],inactive
same,outcome,[14],inactive
same,outcome,[15],inactive
same,outcome,[16],inactive
O=C(NCCc1cccc(Cl)c1)c1ccc(OC2CCN(Cc3ccccn3)CC2)cc1,activation,[1],69% (active)
same,outcome,[2],inactive
same,outcome,[3],inactive
same,outcome,[4],inactive
same,outcome,[5],inactive
same,outcome,[6],inactive
same,outcome,[7],inactive
same,outcome,[8],inactive
same,outcome,[9],inactive
same,activation,[10],43.5% (active)
same,outcome,[11],inactive
same,outcome,[12],inactive
same,outcome,[13],inactive
same,outcome,[14],inactive
same,outcome,[15],inactive
same,outcome,[16],inactive
OCCNCCSc1ccc(Cl)cc1,activation,[1],82% (active)
same,outcome,[2],inactive
same,outcome,[3],inactive
same,outcome,[4],inactive
same,outcome,[5],inactive
same,outcome,[6],inactive
same,outcome,[7],inactive
same,outcome,[8],inactive
same,outcome,[9],inactive
same,activation,[10],39.5% (active)
same,outcome,[11],inactive
same,activation,[12],22.3% (active)
same,outcome,[13],inactive
same,outcome,[14],inactive
same,outcome,[15],inactive
same,outcome,[16],inactive
CC(=O)N1CCc2cc(Br)cc(S(=O)(=O)NCCCN(C)Cc3ccccc3)c21,activation,[1],87% (active)
same,activation,[2],72% (active)
same,outcome,[3],inactive
same,outcome,[4],inactive
same,outcome,[5],inactive
same,outcome,[6],inactive
same,outcome,[7],inactive
same,outcome,[8],inactive
same,outcome,[9],inactive
same,outcome,[10],inactive
same,outcome,[11],inactive
same,activation,[12],27.8% (active)
same,outcome,[13],inactive
same,outcome,[14],inactive
same,outcome,[15],inactive
same,outcome,[16],inactive
Cc1csc2c(N3CCN(C(=O)NC(C)(C)C)CC3)ncnc12,activation,[1],92% (active)
same,outcome,[2],inactive
same,outcome,[3],inactive
same,outcome,[4],inactive
same,outcome,[5],inactive
same,outcome,[6],inactive
same,outcome,[7],inactive
same,outcome,[8],inactive
same,outcome,[9],inactive
same,outcome,[10],inactive
same,outcome,[11],inactive
same,activation,[12],36.7% (active)
same,outcome,[13],inactive
same,outcome,[14],inactive
same,outcome,[15],inactive
same,outcome,[16],inactive
